In PubChem BioAssay (EPA / NIEHS):
Where “and” joins values, the source holds several entries; their conditions need not be identical. Equal values may be shown once. More than one record can exist for a structure, and the calls need not agree. Calls of active or inactive are those of the source. How the source made its calls: active means hit-call score of the fitted dose curve at least 0.9, where 1 is the maximum; inactive means score below 0.9.

read-out: Monocyte Chemoattractant Protein-1 (MCP1), CCL2 (gene 6347); experiment: BSK_hDFCGF_MCP1: BioMAP Diversity Plus: hDFCGF Assay for Monocyte Chemoattractant Protein-1 (MCP1) Biomarker Activity (AID 2284285); conditions: primary human foreskin fibroblasts
Procedure: BSK_hDFCGF is a cell-based, multiplexed-readout assay that uses foreskin fibroblast, a human skin primary cell, with measurements taken at 24 hours after chemical dosing in a 96-well plate.BSK_hDFCGF_MCP1 is an assay component measured in the BSK_hDFCGF assay. It measures MCP-1 antibody related to regulation of gene expression using ELISA technology.Data from the assay component BSK_hDFCGF_MCP1 was analyzed at the endpoint, BSK_hDFCGF_MCP1, in the positive analysis fitting direction relative to DMSO as the negative control and baseline of activity. Using a type of binding reporter, gain or loss-of-signal activity can be used to understand protein changes. To generalize the intended target to other relatable targets, this assay endpoint is annotated to the 'cytokine' intended target family, where the subfamily is 'chemotactic factor'.
The levels of cell surface (or secreted, indicated by the prefix "s") biomarker endpoints were measured by ELISA. Overt cytotoxicity to cells in confluent adherent cultures (all systems other than the BT system) was assessed by measuring total protein levels using sulforhodamine B (SRB) staining in parallel cultures at the time of biomarker measurements, indicated as SRB endpoints. For proliferation assays for adherent cell types, individual cell types are cultured at sub-confluence and relative cell numbers quantified by SRB staining at time points optimized for each system (48 h: 3C and CASM3C systems; 72 h: BT and HDF3CGF systems; 96 h: SAg system). SRB was performed by staining cells with 0.1% SRB after fixation with 10% TCA and reading wells at 560 nm.Viability and proliferation of PBMC (T cells) was quantified by Alamar Blue reduction for the SAg and BT systems. For PBMC viability (referred to as PBMC Cytotoxicity within the assay endpoint names), cells were plated (75,000/well in a 96-well plate) and then chemical samples added for 1 h before addition of activators, SEB and TSST-1 (20 ng/mL final concentration each). Cells were incubated for 90 h. Then, Alamar Blue (20 uL/well) (Invitrogen, Cat DAL1100) was added for 6 h, and the plates were read with a fluorescence microplate reader at 546/580 nm (excitation/emission). For PBMC proliferation, cells were plated and activated as above but incubated for only 16 h prior to addition of Alamar Blue. Plates were read after 6 h.

Structure (SMILES) | outcome | AC50
C=CC(=O)OCCC(F)(F)C(F)(F)C(F)(F)C(F)(F)C(F)(F)C(F)(F)C(F)(F)C(F)(F)F | inactive | 7.29 µM (active)
O=C(O)CCC(F)(F)C(F)(F)C(F)(F)C(F)(F)C(F)(F)F | inactive | –
O=C(O)C(F)(F)OC(F)(F)C(F)(F)OC(F)(F)C(F)(F)OC(F)(F)C(F)(F)C(F)(F)C(F)(F)F | – | 8.5 µM (active) and 8.66 µM (active)
O=P(O)(O)CCC(F)(F)C(F)(F)C(F)(F)C(F)(F)C(F)(F)C(F)(F)F | inactive | –
O=S(=O)(O)C(F)(F)C(F)(F)C(F)(F)C(F)(F)C(F)(F)C(F)(F)C(F)(F)C(F)(F)C(F)(F)C(F)(F)F | inactive | 10.3 µM (active)
O=C(CC(=O)C(F)(F)C(F)(F)C(F)(F)F)c1cccs1 | inactive | –
O=C(O)CCC(F)(F)C(F)(F)C(F)(F)C(F)(F)C(F)(F)C(F)(F)F | inactive | –
Oc1c(Cl)cc(Cl)cc1Sc1cc(Cl)cc(Cl)c1O | – | 2.54 µM (active) and 3.14 µM (active)
CCCCCCCCCCCC | – | 11.1 µM (active) and 7.93 µM (active)
CN(Cc1cnc2nc(N)nc(N)c2n1)c1ccc(C(=O)N[C@@H](CCC(=O)O)C(=O)O)cc1 | inactive | 0.607 µM (active)
CN(CCO)S(=O)(=O)C(F)(F)C(F)(F)C(F)(F)C(F)(F)C(F)(F)C(F)(F)C(F)(F)C(F)(F)F | inactive | 0.0742 µM (active)
OCC(F)(F)C(F)(F)C(F)(F)C(F)(F)C(F)(F)C(F)(F)C(F)(F)C(F)(F)C(F)(F)C(F)(F)C(F)(F)F | inactive | –
O=C1NS(=O)(=O)c2ccccc21 | inactive | –
Oc1ccc(Cc2ccccc2O)cc1 | inactive | –
O=P(O)(O)CCC(F)(F)C(F)(F)C(F)(F)C(F)(F)C(F)(F)C(F)(F)C(F)(F)C(F)(F)F | inactive | –
